Results: the supplement of paper PMC7335073
Over roughly 4,100 sequences, “relative CpG methylation activity (normalised to average over all NNNCGNNN flanks)” has its median near 0.94; the highest 2% begin near 1.9. The sample as a whole holds a higher share of the highest values than the screen did.

These sequences were tested against DNMT3B catalytic domain (mouse) (UniProt O88509) (assay: relative CpG methylation activity (normalised to average over all NNNCGNNN flanks) (relative (1 = mean)); higher = more methylation of the central CpG). Conditions: system: in vitro, murine catalytic domain; CpG state: hemimethylated substrate pool; residues: 558-859.
Experimental: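 Deep enzymology: a pool of dsDNA substrates with a central CpG flanked by 10 random nucleotides on each side was methylated by the murine DNMT3A or DNMT3B catalytic domain (0.8 mM SAM, 37 °C, 60 min). Methylation was then read out by hairpin ligation, bisulfite conversion and NGS. Values are the average methylation of each NNNCGNNN context (±3 flanks; the outer flanks are random and averaged over), normalised to the overall mean, so 1 = average activity.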

Chain of DNMT3B catalytic domain (mouse) (O88509 558-859): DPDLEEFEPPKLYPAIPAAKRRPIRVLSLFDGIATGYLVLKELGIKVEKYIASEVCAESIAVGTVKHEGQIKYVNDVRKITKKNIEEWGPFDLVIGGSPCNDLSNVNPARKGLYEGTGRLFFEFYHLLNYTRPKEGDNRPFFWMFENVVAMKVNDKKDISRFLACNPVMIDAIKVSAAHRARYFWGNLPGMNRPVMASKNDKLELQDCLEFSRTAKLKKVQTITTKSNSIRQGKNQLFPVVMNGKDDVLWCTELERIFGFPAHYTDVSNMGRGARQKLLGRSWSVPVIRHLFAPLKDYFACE

Sequence | relative CpG methylation activity
TTACGGTG | 1.52
CAACGGGG | 1.39
ATACGATA | 2.03
CGACGGGG | 0.808
CCACGGCG | 1.86
GTACGGGC | 1.63
ATCCGAGC | 1.68
AATCGGCC | 1.88
CCTCGAAT | 1.3
TCTCGAGT | 1.45
TCACGGCA | 1.82
CTCCGGCA | 1.88
ACACGGCA | 1.89
TTACGGAC | 1.85
TACCGCTA | 0.483
GTACGGCC | 1.9
GTACGGCA | 1.9
ACACGGCT | 1.89
GTACGGGT | 1.85
GAACGGCA | 1.84
AGTCGGCA | 2.11
TCCCGAGG | 1.3
GACCGTTT | 0.177
CTCCGAGA | 1.73
GGCCGGGT | 0.602

Sequence | relative CpG methylation activity
CCCCGGCA | 1.72
GTTCGGAC | 1.37
TCTCGCGG | 0.647
CAACGGCT | 1.92
GCACGCTA | 0.861
CTTCGAGA | 1.95
CAACGAGT | 1.47
GCGCGCCA | 0.631
ATCCGGCG | 1.82
AATCGGCA | 1.74
TTCCGATC | 2.31
CCTCGAGT | 1.5
GTACGGAG | 1.39
TTACGGTT | 1.85
TGACGGAT | 0.829
CTACGGCA | 2.23
CTACGAGA | 1.96
GCACGGCC | 1.77
AGTCGGCC | 1.69
TCCCGGCT | 1.95
TCACGACC | 1.17
GTACGGCG | 2.05
CAACGTCA | 1.15
ACGCGTAG | 0.632
TCCCGGGG | 1.21

Sequence | relative CpG methylation activity
CTGCGGCC | 1.22
ACGCGATT | 1.09
ATTCGGCT | 1.69
ACGCGTGA | 0.523
CTACGATG | 1.83
TTCCGAGG | 1.42
TTACGGGA | 1.92
CATCGTCC | 0.944
CTTCGGGT | 1.33
CTACGCTA | 1.47
ACACGGCG | 1.6
GTACGAGC | 1.83
ACTCGGCA | 1.42
GCACGCTG | 0.98
ACTCGGCG | 1.6
CACCGGCC | 1.34
ATGCGGCT | 1.55
CTACGGCC | 1.96
ATACGGCT | 1.89
GAACGCGG | 0.853
CTACGATT | 1.83
TTCCGGCC | 1.67
TCCCGGCG | 1.87
TTCCGATT | 1.75
AGCCGAGC | 1.24

Sequence | relative CpG methylation activity
CTCCGAGC | 2.06
AAGCGTGC | 0.448
CTACGCCA | 1.78
TAACGATA | 1.81
TATCGAGG | 1.5
CTACGGCG | 2.04
CTGCGTCA | 0.944
AGTCGTGG | 0.341
ACGCGTGG | 0.317
GCTCGATG | 1
CGCCGTAG | 0.147
CTCCGAGT | 1.99
ATACGATT | 1.74
TCCCGCCG | 0.883
TCACGGCC | 1.74
GATCGTTG | 0.455
CTACGGGT | 1.94
GACCGGGT | 1.03
GATCGATC | 1.48
AAACGTTA | 0.806
CGACGGCC | 1.46
TGACGAGT | 1.21
TGACGCCT | 1.11
TGTCGCCC | 0.734
ACACGCTG | 1.11

Sequence | relative CpG methylation activity
TCACGGCG | 1.89
TTACGTAT | 1.19
CGCCGTAC | 0.561
GCACGGCA | 1.79
TTTCGGCG | 1.79
CGGCGCTA | 0.358
TTACGAAA | 1.78
CTTCGGCG | 1.67
GACCGCAA | 0.281
GTCCGATG | 1.16
GTACGGGA | 1.73
GTACGCTC | 1.53
ATACGAGT | 1.92
TTACGGGG | 2
CTACGATC | 1.92
GTTCGATC | 1.3
GCCCGGCT | 1.4
TTACGGGC | 2.03
GTTCGGTC | 1.15
CACCGTAT | 0.274
GGACGCGG | 0.51
AAACGAAA | 1.58
ATACGGCC | 2.01
AGGCGTGC | 0.175
GCTCGGGA | 1.17

Sequence | relative CpG methylation activity
ATGCGGAC | 0.76
AGGCGCGA | 0.281
GTTCGTGA | 0.411
GGTCGATT | 1.49
ACACGATA | 1.75
TTACGAGC | 2.09
CCCCGTTA | 0.69
GTACGAGT | 1.48
CATCGCGG | 0.514
AGTCGGTG | 0.863
ATACGATG | 1.63
CTACGGAC | 1.64
AAACGGCC | 1.76
CTACGGAA | 1.68
CGACGTGC | 0.674
TATCGGCA | 1.95
TTACGCCG | 1.59
CTTCGAGG | 1.65
CGTCGTGT | 0.248
AAACGGCA | 1.91
ACTCGGCT | 1.95
GGCCGCGC | 0.361
TCACGCTT | 1.36
TATCGGCG | 1.79
AGTCGGGT | 1.16

Sequence | relative CpG methylation activity
TTACGGAA | 1.64
AGACGGCC | 1.71
CTGCGCTG | 0.95
TCGCGGAC | 0.818
GCTCGCCC | 0.844
TAGCGGTC | 1.12
CCTCGGCC | 1.66
AAACGGCG | 1.68
CGTCGATA | 1.84
GTTCGGCA | 1.88
CTACGAGG | 1.68
CCACGGCC | 1.7
TTCCGAAT | 1.58
TTCCGAGC | 1.9
ACCCGGTT | 1.29
CTACGGGC | 1.75
TGACGGCG | 1.63
GTACGACT | 1.46
CCACGATC | 1.74
GTTCGGGC | 1.53
GTGCGAAA | 1.05
GCTCGTCA | 0.561
GAGCGTAT | 0.648
TTGCGGCT | 1.95
ATACGGCA | 2.11

Sequence | relative CpG methylation activity
GTTCGGCT | 1.75
CTCCGGTT | 1.72
ATACGATC | 2.12
TCACGGCT | 1.83
ACGCGCGA | 0.411
TCACGATA | 1.76
CTGCGGAA | 0.922
GTCCGTCT | 0.827
ATCCGAGA | 1.4
ATCCGGTT | 1.46
ATCCGTCC | 1.35
GTACGCGT | 1.4
CAACGCGA | 0.965
CAGCGACA | 0.777
CTGCGCCA | 1.17
ATTCGCGC | 0.947
TTACGAAC | 1.96
AGTCGTCG | 0.57
ATCCGCCG | 0.929
AAGCGTTC | 0.586
ATACGAGA | 1.82
GTACGGAC | 1.51
GTACGGTA | 1.61
ACCCGGCT | 1.67
GTCCGTAT | 0.661

Sequence | relative CpG methylation activity
CGGCGAAG | 0.694
CCTCGGTT | 1.13
TTCCGAAC | 1.89
TTTCGATC | 1.95
CATCGCTA | 0.882
AACCGTCC | 0.606
CACCGGGT | 1.06
TTCCGGTT | 2.2
GTGCGCGT | 0.649
GTACGTAC | 1.42
GCACGAGC | 1.79
TCTCGGCT | 1.8
TTACGGTA | 2.02
TTTCGGCT | 2.04
CCCCGAGC | 1.93
TACCGCTG | 0.389
GTACGGTG | 1.48
AAACGCGC | 1.46
ACCCGAGC | 1.75
TATCGGCC | 2.01
CCACGGGA | 1.42
CAACGGCC | 1.93
TTCCGAGA | 1.6
CAGCGACC | 0.972
AGTCGGAT | 0.542

Sequence | relative CpG methylation activity
TTCCGGCG | 2.04
CCGCGGTC | 1.43
GTGCGTCA | 0.799
TTACGTTG | 1.29
ATACGGCG | 2.11
TTACGGCT | 1.98
CTACGGTA | 1.81
TTTCGGGA | 1.79
CTACGAAT | 1.56
ATTCGAAC | 1.69
ATACGGAC | 1.59
CGACGGCA | 1.82
TTTCGGCC | 1.65
ACCCGCGA | 0.371
TTACGTAC | 1.95
CTTCGGCA | 1.97
CTACGGCT | 2.28
ATTCGTTC | 0.876
ATACGGTG | 1.75
TTACGATT | 2.01
ACTCGGCC | 1.62
ATACGTCC | 1.54
AGTCGGCT | 1.79
TTACGAAT | 1.76
AAACGAGA | 1.9

Sequence | relative CpG methylation activity
GTACGATT | 1.75
GTACGGTC | 1.87
GTTCGTAC | 1.18
ATACGGGA | 1.66
CTTCGGGC | 2.18
GATCGAAC | 1.16
GACCGGCT | 1.19
GCCCGACG | 1.16
GAACGAGA | 1.76
TCACGAGG | 1.7
CTTCGAAC | 1.98
CAACGATA | 1.77
ATACGAGC | 1.87
ATCCGGCC | 1.48
TACCGGCC | 1.52
TTTCGATA | 1.81
ATACGGTC | 1.68
ATACGGGT | 1.73
GTCCGGGC | 1.53
CTACGACT | 1.92
GTCCGATC | 1.77
ATACGCCC | 1.69
AGTCGATC | 1.7
TTCCGGTC | 2.04
CAACGATC | 1.94

Sequence | relative CpG methylation activity
CCCCGGCG | 1.95
ATACGAGG | 1.72
TTACGATC | 2.01
AGTCGACA | 1.24
TGACGGCA | 1.53
TTACGATG | 1.53
GAACGGCC | 1.81
CTCCGCGT | 0.717
GAACGGCG | 1.53
GATCGCTG | 0.405
CCCCGGCC | 1.77
ATACGGGC | 1.93
CGACGTAA | 0.604
TTACGGTC | 2.02
ACGCGTTC | 0.658
TTACGATA | 1.94
CTACGACG | 1.81
TAACGAGA | 1.72
GTGCGGGT | 1.3
CTACGAAG | 1.6
CATCGGCT | 1.78
CTACGACC | 1.82
CTACGCTC | 1.91
AAACGCGG | 1.24
TTCCGATG | 1.47

Sequence | relative CpG methylation activity
ATTCGGCC | 2.04
CCTCGCCA | 1.05
ACCCGGAT | 0.954
TTACGTCC | 1.93
CATCGATC | 1.81
CAACGGGA | 1.82
CTCCGGGC | 2.05
AGACGGTA | 1.16
CCTCGATT | 1.35
GAACGTGC | 1.03
CTCCGGCC | 1.94
AGGCGTCT | 0.521
CCCCGGCT | 2.05
GTACGATC | 1.73
TGCCGGGG | 0.469
TCTCGAGA | 1.96
TCTCGAGC | 1.53
CAACGAGC | 1.74
GTACGATA | 1.73
TAGCGGGG | 0.665
CAACGATG | 1.43
CATCGAAC | 1.6
CCCCGAGG | 1.5
TTTCGGGT | 2.02
AAGCGCCG | 0.713

Sequence | relative CpG methylation activity
CACCGCGT | 0.402
AGGCGATC | 1.05
TTCCGGGC | 1.7
CAGCGGTG | 0.603
ATACGGGG | 1.61
CTACGAGC | 2.12
GGCCGACT | 0.91
TTACGGCG | 2.25
CGCCGGTC | 1.23
GACCGTCT | 0.495
ATACGGTA | 1.64
TTACGGCA | 2.04
ATACGGAA | 1.32
AATCGTTC | 0.607
CTACGGGA | 1.91
ATTCGAGA | 1.83
ACGCGTTG | 0.312
TTACGAGA | 1.84
ATCCGAGT | 1.37
CTTCGGCT | 1.9
ACACGATC | 1.75
GGCCGAGC | 1.53
TTACGTCT | 1.64
TTGCGAAG | 0.966
TCCCGGCA | 1.62
